# Measurements published in publication PMC12136788.
# Whole data set: some 24,000 sequences, median “enrichment r” near 0.99, cut for the highest 2% near 3.7. This is one part of a sample in which the highest values are shown more often than they occur.
# T1: UNK ZnF1-3 (human, UniProt Q9C0B0 31-174)
# T1 sequence: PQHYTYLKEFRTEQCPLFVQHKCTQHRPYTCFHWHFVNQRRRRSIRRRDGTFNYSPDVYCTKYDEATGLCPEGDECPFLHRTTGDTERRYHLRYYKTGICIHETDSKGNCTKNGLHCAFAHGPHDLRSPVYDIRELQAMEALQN
# B1: chr9:14812383:14812384:-_ENSMUSG00000031934_ENSMUST00000164273|mus_mus|mus_mus_mus_hu_True|38_108 (ssRNA)
# RNA: GGGAGUUCUACAGUCCGACGAUCAUAGCUCAAGUAGAUACACGCUAACAGUAUAAUGAUGAGUGUCAGCAGGCGGCAGCUAAUGUACUUGAUGAUUAAAUGACUAGAAUUUUUCUUUGUCUUCAAGUACUGCUCCACAAUUGGCAACAGAGGAUUGAGCAUCA
# B2: chr13:120183613:120183614:-_ENSMUSG00000025453_ENSMUST00000099149|mus_hu|FALSE|FALSE (ssRNA)
# RNA: GGGAGUUCUACAGUCCGACGAUCGUAAAUAAAACUAAUCAGCGUUCCUGAUGUCUUUAAAAGGUCAGCUUCAUGAACACCUAAUGUUGGAUUAACCAUAGGGGCUCGCACUUUGACCACCAAAUCAGAAGCCAGCACUUCCUUCAACAGAGGAUUGAGCAUCA
# B3: chr7:34927866:34927867:-_ENSMUSG00000052997_ENSMUST00000102746|mus_mus|FALSE|FALSE (ssRNA)
# RNA: GGGAGUUCUACAGUCCGACGAUCGCUUUUGGCAGCAUCUUCAGCUUGUUUUGGCCCCACUUUUUCAGGGCUGUCACCAACUACUUCAAAUUCAACAUCCUUUCCAAGAUCUUCACUAUGAAGAAUGUUGAUCAGCAAAGUAUACAACAGAGGAUUGAGCAUCA
# B4: chr6:52144354:52144355:-_ENSG00000112118_ENST00000229854|hu_hu|FALSE|FALSE (ssRNA)
# RNA: GGGAGUUCUACAGUCCGACGAUCGGCUGGGGCCUUCUCCGGCAUCUCCUGGAUGGUGAUGGUCUGGUGAUCCUUGUAGACAGAAAGGCCAUAUUCUGUCUCAAGGGGAUUGUUCUCCUCAUCCUUGGUAGGAUAGACAGAGCUCAACAGAGGAUUGAGCAUCA
# B5: chrX:15845472:15845473:-_ENSG00000182287_ENST00000329235|hu_hu|motif|central (ssRNA)
# RNA: GGGAGUUCUACAGUCCGACGAUCCCACAAGAAGUCAUCAACAAGGGAGGAGAGUUAUGUCAGUCCAAUUUCUUCAAGAACACGGCGUGGGGUUUCAGCUUCCUCCUGCAGUAGAUCAGCCUGCUCAAUUGCUUUAAGGACAUUCAACAGAGGAUUGAGCAUCA
# B6: chr2:121258011:121258012:+_ENSMUSG00000027248_ENSMUST00000028683|mus_mus|FALSE|FALSE (ssRNA)
# RNA: GGGAGUUCUACAGUCCGACGAUCCUUGCCUUGUAUCAAAUCUUUAUUAUCUUCCGUCAUAUGAGGACAGAGACCAAAAAUGCUAUCCUGAAUAAAUUUCUUGAUCUUGCCACUGGUCAUUUUCUUUUCAGUAUAUGCCACAGUCAACAGAGGAUUGAGCAUCA
# B7: chr16:45382771:45382772:-_ENSMUSG00000022661_ENSMUST00000163230|mus_mus|mus_mus_mus_hu_True|18_78 (ssRNA)
# RNA: GGGAGUUCUACAGUCCGACGAUCCUGGGUCAUGUUAUAAGACAAAUGGACAGGGAGAGCAUGCUUUUCAAAAAAUGUGAGCUAUUGUCUAAGACUAACAAUAUUUAUCUAGCUAUAUAAAAAUAAGAAAUGAAUAAGUUAAGACAACAGAGGAUUGAGCAUCA
# B8: chr16:45382771:45382772:-_ENSMUSG00000022661_ENSMUST00000163230|mus_mus|mus_mus_mus_hu_True|8_78 (ssRNA)
# RNA: GGGAGUUCUACAGUCCGACGAUCCUGGGUCAUGUUAUAAGACAAAUGGACAGGGAGAGCAUGCUUUUCAAAAAAUGUGAGCUAUUGUCUAAGACUAACAAUAUUUAUCUAGCUAUAAAAAUAAGUUUUAAAUGGACGUUAAGACAACAGAGGAUUGAGCAUCA
# B9: chr15:42481402:42481403:-_ENSG00000166887_ENST00000318006|hu_hu|FALSE|FALSE (ssRNA)
# RNA: GGGAGUUCUACAGUCCGACGAUCCUUUGAAACCGUAGUGAUUUGUUGAAAUGUCAAUAGGUCAUGGACAUAAAUGUUAUUUUCUAACAAGCUGACCAGAAUCUUAAACUGGGAAACCACAUGGAUCUGCUGAAUCUUUUUGGACAACAGAGGAUUGAGCAUCA
# B10: chr16:45382771:45382772:-_ENSMUSG00000022661_ENSMUST00000163230|mus_mus|mus_mus_mus_hu_True|1_78 (ssRNA)
# RNA: GGGAGUUCUACAGUCCGACGAUCCUGGGUCAUGUUAUAAGACAAAUGGACAGGGAGAGCAUGCUUUUCAAAAAAUGUGAGCUAUUGUCUAAGACUAACAAUAUUUAUCUAGCUAUAAAAAUAAGUUAAAUGAAUAAACAUUACCAACAGAGGAUUGAGCAUCA
# B11: 83126405_83126525_1642_CDS_ENSMUSG00000058881_ENSMUST00000071233|mouse|control|control (ssRNA)
# RNA: GGGAGUUCUACAGUCCGACGAUCCCGGGGAUCAAGGUGGCCAGAAAGCAUGGGGUCCCCAGGUACACUGGCCCUCUUCCUCGGGGGAGCUUGGGUAGCCGGAGCAUCCUGUUCACGCUUGCGUUUUUCCUGGCUCACCAGUAUCAACAGAGGAUUGAGCAUCA
# B12: chr7:54825262:54825263:-_ENSG00000132432_ENST00000352861|hu_hu|hu_hu_hu_mus_False|18_38 (ssRNA)
# RNA: GGGAGUUCUACAGUCCGACGAUCCUGCCGGCUGGGCUCCACAAACUGCAUUACCUGAUCCAUGUUUGUUGGAUGGCGGAUUGAGAGCGUAGAGACAACGUAGCACUGAGAGAACCGGAUGGAGGCCAACCGGAAGCUGGCAACCAACAGAGGAUUGAGCAUCA
# B13: chr2:42543136:42543137:+_ENSG00000143924_ENST00000318522|hu_mus|FALSE|FALSE (ssRNA)
# RNA: GGGAGUUCUACAGUCCGACGAUCAUCUACUGAGUAGCGCAUCACAGACAGCUGCUCAUUGCCAUCCGUGUGGAUUGACACCAGAUCUCUUGUUUCUGCAUCCAGAACAAACCACCUGCCUGAGUGCGUUCCAAUGGCUACCACCAACAGAGGAUUGAGCAUCA
# B14: chr19:8913615:8913616:-_ENSMUSG00000071658_ENSMUST00000096259|mus_hu|mus_mus_mus_hu_False|48_78 (ssRNA)
# RNA: GGGAGUUCUACAGUCCGACGAUCAGGGUACCAAAACCUUCUGCCUGAAAUGGGUGCCCCACCCUGCAGGGAGUUGCAGCUGAAAGUAUCCGUAGCAGAAGCAGUGACUAUACGAAAGGAGGCCCCUGGGGAGGGCCAGGCCAGCAACAGAGGAUUGAGCAUCA
# Molecular target: T1, UNK ZnF1-3
# Experiment: nsRBNS (natural sequence RNA bind-n-seq); RBNS binding buffer (assumed for nsRBNS): 25 mM Tris pH 7.5, 150 mM KCl, 3 mM MgCl2, 0.01% Triton X-100, 500 ug/ml BSA, 20 U/ml SUPERase-In, 4 C; UNK is unkempt and MSI1 is Musashi-1; names of the RNAs are library labels; protein concentration not given here; high values mean tight binding
row,Binder,binding signal
1,B1,0.675 enrichment R
2,B2,0.662 enrichment R
3,B3,0.727 enrichment R
4,B4,0.84 enrichment R
5,B5,1.51 enrichment R
6,B6,1.28 enrichment R
7,B7,10 enrichment R
8,B8,5.26 enrichment R
9,B9,0.563 enrichment R
10,B10,4.46 enrichment R
11,B11,0.53 enrichment R
12,B12,0.908 enrichment R
13,B13,0.836 enrichment R
14,B14,1.24 enrichment R
